Test results from PubChem BioAssay (Tox21).
Where “and” joins values, the source holds several entries; their conditions need not be identical. Equal entries are not always repeated. Inconclusive results are not listed. More than one record can exist for a structure, and the calls need not agree. Calls of active or inactive are those of the source. Calls follow the shape of the dose curve; as a rule, active = well fitted curve in the direction sought with a large enough effect in the repeat runs; inconclusive = weak or mixed curves; inactive = no such curve, though single readings can be large; an effect the other way counts as inactive or inconclusive.

Key:
[1] = A CellTox Green Cytotoxicity Assay to monitor cytotoxicity in HEK293 cells - 40 hour (AID 1224871); also: nearly all actives have a fitted effect of over 45% in size
In short: (§1)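 Read-out: fluorescence of a cell-impermeant cyanine dye staining DNA of dead cells, proportional to cytotoxicity. HEK293, 600 cells/well with reagent, compound (23 nL DMSO) added after 5 h; reads at 0, 8, 16, 24, 32, 40 h.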

[2] = qHTS RealTime-Glo MT Cell Viability Assay in HEK293 cells - 16 hour (AID 1224872); also: nearly all actives have a fitted effect of over 50% in size; also: potency is read from the fitted curve at half-maximal effect
In short: (§2)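 Luminescence generated by NanoLuc from substrate produced by living HEK293 cells served as the viability signal. Each value reflects the reading at its stated time point during continuous 40 h compound exposure at 37 C.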

[3] = qHTS RealTime-Glo MT Cell Viability Assay in HepG2 cells - 8 hour (AID 1224873); also: nearly all actives have a fitted effect of over 55% in size
In short: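 HepG2 cells (600/well) mixed with RealTime-Glo MT reagent, settled 5 h at 37 C/5% CO2 before compound addition. Nonlytic NanoLuc luminescence from viable-cell prosubstrate reduction read repeatedly during 40 h treatment at 37 C.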

[4] = A CellTox Green Cytotoxicity Assay to monitor cytotoxicity in HEK293 cells - 24 hour (AID 1224875); also: series mostly up to about 77 µM; nearly all actives have a fitted effect of over 45% in size
In short: as §1

[5] = A CellTox Green Cytotoxicity Assay to monitor cytotoxicity in HepG2 cells - 16 hour (AID 1224876); also: nearly all actives have a fitted effect of over 45% in size
In short: (§3)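 HepG2, 600 cells/well premixed w/ CellTox Green; 5 h settle, 37 C/5% CO2; pintool cpd add (DMSO); 37 C, 40 h; fluorescence read at 0, 8, 16, 24, 32, 40 h.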

[6] = qHTS RealTime-Glo MT Cell Viability Assay in HepG2 cells - 32 hour (AID 1224877); also: nearly all actives have a fitted effect of over 55% in size
In short: (§4)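 Tox21 10K library screened in qHTS format on HepG2 cells carrying RealTime-Glo reagents. Compounds were added after a 5 h preincubation, and the luminescent signal from continuous culture was measured repeatedly during 40 h treatment.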

[7] = A CellTox Green Cytotoxicity Assay to monitor cytotoxicity in HepG2 cells - 24 hour (AID 1224878); also: nearly all actives have a fitted effect of over 45% in size
In short: as §3

[8] = A CellTox Green Cytotoxicity Assay to monitor cytotoxicity in HepG2 cells - 40 hour (AID 1224879); also: nearly all actives have a fitted effect of over 40% in size; also: potency is read from the fitted curve at half-maximal effect
In short: as §3

[9] = qHTS RealTime-Glo MT Cell Viability Assay in HEK293 cells - 0 hour (AID 1224880)
In short: (§5)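 Luminescence readout at each listed time point; HEK293, 600 cells/well, RealTime-Glo MT reagent added with cells; compounds pinned (23 nL in DMSO) after 5 h at 37 C; continuous culture at 37 C.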

[10] = A CellTox Green Cytotoxicity Assay to monitor cytotoxicity in HepG2 cells - 0 hour (AID 1224882); also: nearly all actives have a fitted effect of over 35% in size
In short: as §3

[11] = A CellTox Green Cytotoxicity Assay to monitor cytotoxicity in HepG2 cells - 32 hour (AID 1224883); also: nearly all actives have a fitted effect of over 50% in size; also: potency is read from the fitted curve at half-maximal effect
In short: as §3

[12] = A CellTox Green Cytotoxicity Assay to monitor cytotoxicity in HEK293 cells - 8 hour (AID 1224884); also: nearly all actives have a fitted effect of over 35% in size
In short: as §1

[13] = qHTS RealTime-Glo MT Cell Viability Assay in HepG2 cells - 16 hour (AID 1224885); also: nearly all actives have a fitted effect of over 50% in size
In short: as §4

[14] = qHTS RealTime-Glo MT Cell Viability Assay in HEK293 cells - 24 hour (AID 1224886); also: nearly all actives have a fitted effect of over 50% in size; also: potency is read from the fitted curve at half-maximal effect
In short: as §2

[15] = qHTS RealTime-Glo MT Cell Viability Assay in HEK293 cells - 8 hour (AID 1224887); also: nearly all actives have a fitted effect of over 50% in size; also: potency is read from the fitted curve at half-maximal effect
In short: as §5

[16] = A CellTox Green Cytotoxicity Assay to monitor cytotoxicity in HEK293 cells - 16 hour (AID 1224888); also: nearly all actives have a fitted effect of over 35% in size
In short: as §1

[17] = qHTS RealTime-Glo MT Cell Viability Assay in HepG2 cells - 0 hour (AID 1224889); also: nearly all actives have a fitted effect of over 50% in size
In short: as §4

[18] = A CellTox Green Cytotoxicity Assay to monitor cytotoxicity in HepG2 cells - 8 hour (AID 1224890); also: nearly all actives have a fitted effect of over 45% in size
In short: as §3

[19] = A CellTox Green Cytotoxicity Assay to monitor cytotoxicity in HEK293 cells - 32 hour (AID 1224881); also: nearly all actives have a fitted effect of over 40% in size
In short: as §1

[20] = qHTS RealTime-Glo MT Cell Viability Assay in HEK293 cells - 40 hour (AID 1224874); conditions: RealTime-Glo luminescence; max response: stronger effect = lower value; also: nearly all actives have a fitted effect of over 50% in size; also: potency is read from the fitted curve at half-maximal effect
In short: as §5
% is scaled to controls: 0 for no effect and ±100 for the full control effect.

CCCCCOC(=O)CCCCC
inactive: Potency [1] | Potency [2] | Potency [3] | Potency [4] | Potency [5] | Potency [6] | Potency [7] | Potency [8] | Potency [9] | Potency [10] | Potency [11] | Potency [12] | Potency [13] | Potency [14] | Potency [15] | Potency [16] | Potency [17] | Potency [18]

CCCN(CCC)CCc1cccc2c1CC(=O)N2
inactive: Potency [1] | Potency [2] | Potency [3] | Potency [4] | Potency [5] | Potency [7] | Potency [8] | Potency [9] | Potency [19] | Potency [10] | Potency [11] | Potency [12] | Potency [13] | Potency [14] | Potency [15] | Potency [16] | Potency [17] | Potency [18]

CC(C)(CC(=O)O)C(=O)O
inactive: Potency [1] | Potency [2] | Potency [3] | Potency [4] | Potency [5] | Potency [7] | Potency [19] | Potency [10] | Potency [12] | Potency [13] | Potency [14] | Potency [15] | Potency [16] | Potency [17] | Potency [18]

CN1C(=O)N(C)C(O)C1O (centres undefined)
inactive: Potency [1] | Potency [2] | Potency [3] | Potency [4] | Potency [5] | Potency [6] | Potency [7] | Potency [8] | Potency [19] | Potency [10] | Potency [11] | Potency [12] | Potency [13] | Potency [14] | Potency [15] | Potency [16] | Potency [17] | Potency [18]

O=c1cc(-c2ccccc2)oc2ccccc12
inactive: Potency [3] | Potency [4] | Potency [5] | Potency [6] | Potency [7] | Potency [10] | Potency [12] | Potency [13] | Potency [16] | Potency [17] | Potency [18]
inactive and 43.6 µM (active): Potency [8]
active: Potency [2] 19.5 µM and 6.88 µM | Potency [20] 11 µM and 14.8 µM | Potency [14] 17.4 µM and 7.71 µM | Potency [15] 17.4 µM and 17.3 µM
inactive and 48.7 µM (active): Potency [11]

O=C(CCCN1CCN(c2ccccn2)CC1)c1ccc(F)cc1
inactive: Potency [1] | Potency [3] | Potency [4] | Potency [5] | Potency [7] | Potency [8] | Potency [19] | Potency [10] | Potency [11] | Potency [12] | Potency [13] | Potency [16] | Potency [17] | Potency [18]

O=C1CC2CC1C1CCCC21 (centres undefined)
inactive: Potency [2] | Potency [3] | max response [20] -4.86% | Potency [5] | Potency [6] | Potency [7] | Potency [8] | Potency [9] | Potency [10] | Potency [11] | Potency [13] | Potency [14] | Potency [15] | Potency [17]
